# Measured potencies and affinities stand elsewhere.
# Tested on: Staphylococcus aureus
# Details: Concentration 32 ug.mL-1;; ASSAY_TEST Inhibition of Bacterial Growth; detection method Absorption (OD600); MEDIA CAMHB; plate type 384well; NBS; CORNING #3640; time 18 hr
row,SMILES,Inhibition [%]
1,O=C(CSc1nnc2c(=O)n(-c3ccccc3)ccn12)Nc1ccc(F)cc1,5.78
2,CCc1nnc2c(SCC(=O)Nc3ccccc3Br)nc3ccccc3n12,10.46
3,CSc1ccc(CNC(=O)Cn2nc3c(N4CC(C)CC(C)C4)nccn3c2=O)cc1 (stereo not drawn),11.21
4,COc1ccc(NC(=O)Cn2nc3c4cc(-c5ccc(Cl)cc5)nn4ccn3c2=O)c(OC)c1,9.6
5,COc1cccc(CN(c2ccc(Cl)cc2)S(=O)(=O)c2ccc3nncn3c2)c1,-6.52
6,O=c1c2nnc(SCc3ccccc3F)n2ccn1-c1ccc(Br)cc1,14.85
7,O=C(Cn1nc2c(Oc3ccccc3)nc3ccccc3n2c1=O)Nc1ccc2c(c1)OCO2,13.59
8,COc1ccc(-c2cc3c4nnc(SCC(=O)Nc5ccccc5C(F)(F)F)n4ccn3n2)cc1,-10.53
9,O=S(=O)(c1ccc2nncn2c1)N(Cc1cccc(Cl)c1)c1ccc2c(c1)OCO2,4.03
10,COc1cccc(-n2ccn3c(SCC(=O)Nc4cc(F)ccc4F)nnc3c2=O)c1,11.04
11,COc1ccc(C(C)NC(=O)CCc2nnc3ccc(-c4ccc(C)cc4)nn23)cc1OC (stereo not drawn),4.62
12,COc1ccc(-c2cc3c4nn(CC(=O)Nc5ccc(OC)c(OC)c5)c(=O)n4ccn3n2)cc1,2.65
13,COc1ccccc1N1CCN(C(=O)Cn2nc3c(Oc4ccc(C)cc4)nccn3c2=O)CC1,6.41
14,C=Cc1ccc(CN(c2ccc3c(c2)OCO3)S(=O)(=O)c2ccc3nncn3c2)cc1,3.79
15,CCCCN(C)C(=O)CSc1nnc2c(=O)n(Cc3ccc(F)cc3)ccn12,7.74
16,CCc1nnc2ccc(S(=O)(=O)N(Cc3ccc(OC)cc3)c3ccc(F)cc3)cn12,4.6
17,O=C(CSc1nnc2c(=O)n(-c3ccccc3)ccn12)c1ccc(F)cc1,16.24
18,Cc1cc(C)cc(N(Cc2ccc(F)cc2)S(=O)(=O)c2cccn3c(C)nnc23)c1,-7.01
19,O=C(CCc1nnc2c(N3CCCCC3)nc3ccccc3n12)NCc1ccccc1F,5.87
20,COc1ccc(-n2ccn3c(=O)n(Cc4ccccc4Cl)nc3c2=O)cc1Cl,3.32

row,SMILES,Inhibition [%]
1,CCc1nnc2c(S(=O)(=O)N(Cc3ccc(F)cc3)c3cccc(Cl)c3)cccn12,8.4
2,CC1CC(C)CN(c2nccn3c(=O)n(CC(=O)NCc4ccccc4Cl)nc23)C1 (stereo not drawn),3.32
3,COc1ccc(CNC(=O)CSc2nnc3c4cc(-c5ccc(OC)cc5)nn4ccn23)cc1,4.43
4,CCOC(=O)c1ccc(NC(=O)CSc2nc3ccccc3n3c(C(C)C)nnc23)cc1,-3.17
5,CC(=O)c1ccc(NC(=O)Cn2nc3c(Sc4ccc(C)cc4C)nccn3c2=O)cc1,-12.01
6,O=C(Cn1nc2c3cc(-c4ccc(F)cc4)nn3ccn2c1=O)N1CCN(c2ccccc2F)CC1,-6.33
7,CCc1ccc(N(Cc2ccc(OC)cc2)S(=O)(=O)c2cccn3c(C)nnc23)cc1,5.17
8,COc1ccc(C)cc1NC(=O)Cn1nc2c(N3CCSCC3)nc3ccccc3n2c1=O,9.36
9,O=c1c2nnc(SCc3ccccc3)n2ccn1-c1ccc(Br)cc1,12.69
10,O=c1n(Cc2ccc3c(c2)OCO3)nc2ccc(-c3ccccc3)nn12,12.41
11,O=S(=O)(c1cccn2cnnc12)N(Cc1cccc(F)c1)c1cccc(Cl)c1,6.21
12,COc1ccc(NC(=O)c2ccc3nn(CC(=O)Nc4ccc(C(F)(F)F)cc4)c(=O)n3c2)cc1,9.76
13,Cc1cc(C)cc(NC(=O)Cn2nc3n(C)c(=O)c4c(c(-c5ccccc5)cn4C)n3c2=O)c1,7.23
14,COc1ccc(C(=O)CSc2nnc3c(=O)n(-c4ccc(F)cc4)ccn23)cc1OC,16.25
15,Cc1cc(C)cc(N(Cc2ccccc2F)S(=O)(=O)c2cccn3c(C)nnc23)c1,15.31
16,COc1cccc(NC(=O)Cn2nc3c(=O)n(-c4ccc(Br)cc4)ccn3c2=O)c1,-2.73
17,Cc1ccc(-c2cc3c4nn(CC(=O)Nc5ccc(Cl)cc5)c(=O)n4ccn3n2)cc1C,-15.51
18,COc1ccccc1-n1ccn2c(SCC(=O)c3ccc(C)cc3C)nnc2c1=O,6.26
19,O=c1n(Cc2ccc(Cl)cc2)nc2ccc(-c3ccccc3)nn12,3.14

# Tested on: Escherichia coli
# Details: Concentration 32 ug.mL-1;; ASSAY_TEST Inhibition of Bacterial Growth; detection method Absorption (OD600); MEDIA CAMHB; plate type 384well; NBS; CORNING #3640; time 18 hr
row,SMILES,Inhibition [%]
1,O=C(CSc1nnc2c(=O)n(-c3ccccc3)ccn12)Nc1ccc(F)cc1,-2.43
2,CCc1nnc2c(SCC(=O)Nc3ccccc3Br)nc3ccccc3n12,0.26
3,CSc1ccc(CNC(=O)Cn2nc3c(N4CC(C)CC(C)C4)nccn3c2=O)cc1 (stereo not drawn),0.68
4,COc1ccc(NC(=O)Cn2nc3c4cc(-c5ccc(Cl)cc5)nn4ccn3c2=O)c(OC)c1,5.1
5,COc1cccc(CN(c2ccc(Cl)cc2)S(=O)(=O)c2ccc3nncn3c2)c1,-6.27
6,O=c1c2nnc(SCc3ccccc3F)n2ccn1-c1ccc(Br)cc1,-2.34
7,O=C(Cn1nc2c(Oc3ccccc3)nc3ccccc3n2c1=O)Nc1ccc2c(c1)OCO2,2.6
8,COc1ccc(-c2cc3c4nnc(SCC(=O)Nc5ccccc5C(F)(F)F)n4ccn3n2)cc1,1.87
9,O=S(=O)(c1ccc2nncn2c1)N(Cc1cccc(Cl)c1)c1ccc2c(c1)OCO2,-10.92
10,COc1cccc(-n2ccn3c(SCC(=O)Nc4cc(F)ccc4F)nnc3c2=O)c1,-6.25
11,COc1ccc(C(C)NC(=O)CCc2nnc3ccc(-c4ccc(C)cc4)nn23)cc1OC (stereo not drawn),2.29
12,COc1ccc(-c2cc3c4nn(CC(=O)Nc5ccc(OC)c(OC)c5)c(=O)n4ccn3n2)cc1,2.66
13,COc1ccccc1N1CCN(C(=O)Cn2nc3c(Oc4ccc(C)cc4)nccn3c2=O)CC1,0.36
14,C=Cc1ccc(CN(c2ccc3c(c2)OCO3)S(=O)(=O)c2ccc3nncn3c2)cc1,-6.77
15,CCCCN(C)C(=O)CSc1nnc2c(=O)n(Cc3ccc(F)cc3)ccn12,-2.27
16,CCc1nnc2ccc(S(=O)(=O)N(Cc3ccc(OC)cc3)c3ccc(F)cc3)cn12,-5.2
17,O=C(CSc1nnc2c(=O)n(-c3ccccc3)ccn12)c1ccc(F)cc1,-2
18,Cc1cc(C)cc(N(Cc2ccc(F)cc2)S(=O)(=O)c2cccn3c(C)nnc23)c1,-9.2
19,O=C(CCc1nnc2c(N3CCCCC3)nc3ccccc3n12)NCc1ccccc1F,6.41
20,COc1ccc(-n2ccn3c(=O)n(Cc4ccccc4Cl)nc3c2=O)cc1Cl,3.28

row,SMILES,Inhibition [%]
1,CCc1nnc2c(S(=O)(=O)N(Cc3ccc(F)cc3)c3cccc(Cl)c3)cccn12,-8.07
2,CC1CC(C)CN(c2nccn3c(=O)n(CC(=O)NCc4ccccc4Cl)nc23)C1 (stereo not drawn),2.48
3,COc1ccc(CNC(=O)CSc2nnc3c4cc(-c5ccc(OC)cc5)nn4ccn23)cc1,0.23
4,CCOC(=O)c1ccc(NC(=O)CSc2nc3ccccc3n3c(C(C)C)nnc23)cc1,-9.79
5,CC(=O)c1ccc(NC(=O)Cn2nc3c(Sc4ccc(C)cc4C)nccn3c2=O)cc1,-21.11
6,O=C(Cn1nc2c3cc(-c4ccc(F)cc4)nn3ccn2c1=O)N1CCN(c2ccccc2F)CC1,3.42
7,CCc1ccc(N(Cc2ccc(OC)cc2)S(=O)(=O)c2cccn3c(C)nnc23)cc1,-2.97
8,COc1ccc(C)cc1NC(=O)Cn1nc2c(N3CCSCC3)nc3ccccc3n2c1=O,0.1
9,O=c1c2nnc(SCc3ccccc3)n2ccn1-c1ccc(Br)cc1,-3.8
10,O=c1n(Cc2ccc3c(c2)OCO3)nc2ccc(-c3ccccc3)nn12,-0.49
11,O=S(=O)(c1cccn2cnnc12)N(Cc1cccc(F)c1)c1cccc(Cl)c1,-7.43
12,COc1ccc(NC(=O)c2ccc3nn(CC(=O)Nc4ccc(C(F)(F)F)cc4)c(=O)n3c2)cc1,-5.89
13,Cc1cc(C)cc(NC(=O)Cn2nc3n(C)c(=O)c4c(c(-c5ccccc5)cn4C)n3c2=O)c1,1.88
14,COc1ccc(C(=O)CSc2nnc3c(=O)n(-c4ccc(F)cc4)ccn23)cc1OC,-2.12
15,Cc1cc(C)cc(N(Cc2ccccc2F)S(=O)(=O)c2cccn3c(C)nnc23)c1,-0.2
16,COc1cccc(NC(=O)Cn2nc3c(=O)n(-c4ccc(Br)cc4)ccn3c2=O)c1,-3.42
17,Cc1ccc(-c2cc3c4nn(CC(=O)Nc5ccc(Cl)cc5)c(=O)n4ccn3n2)cc1C,-16.09
18,COc1ccccc1-n1ccn2c(SCC(=O)c3ccc(C)cc3C)nnc2c1=O,-10.12
19,O=c1n(Cc2ccc(Cl)cc2)nc2ccc(-c3ccccc3)nn12,-1.49

# Source: ChEMBL document CHEMBL4513146, “CO-ADD screening of Karazin Kharkiv National University (Ukraine) compounds”
